Source: PubChem BioAssay (NCI)
About 79,000 compounds went through this panel and 15% of them were active in at least one assay; those are over-represented in the sample as a whole. Activity calls are given as the source filed them. Cut-off read from the data, not from the text of the source: active = growth inhibition above about 70%; inactive = the rest.

Assay: NCI Yeast Anticancer Drug Screen. Data for the bub3 strain (AID 167)
Conditions: S. cerevisiae bub3 mutant strain, stronger effect = higher value
Procedure: Growth inhibition of yeast strains with defined genetic alterations is measured as a screen for potential anti-cancer activity. Selected strains with alterations in DNA damage repair or cell cycle control were exposed to compounds and growth inhibition was measured relative to vehicle treated controls. The strain used in this assay is bub3

[1] = at 5.0 µM (retest, dose inferred, filed as 0.5)
[2] = at 50.0 µM (retest, dose inferred, filed as 5.0)

| SMILES | growth inhibition [1] | growth inhibition [2] | growth inhibition (at 50.0 µM) |
| --- | --- | --- | --- |
| CC/C(=N\NS(=O)(=O)c1ccc(C)cc1)c1cccc(OC)c1 | 43% (inactive) | 86% (active) | 36.6% (inactive) |
| Cn1c2ccccc2c2c(C#N)c(C#N)c([N+](=O)[O-])cc21 | 27% (inactive) | 98% (active) | 93.2% (active) |
| CC1CC(c2ccccc2)CC(C)N1c1ccc2ccccc2c1 (configuration not stated) | 0% (inactive) | 65% (inactive) | 93.7% (active) |
| COC(=O)c1c(C(N)=O)c(C)n(NC(=O)c2ccccc2)c1C | -4% (inactive) | 3% (inactive) | -2.65% (inactive) |
| CC(=O)OC12CC(C(F)(F)F)(C(F)(F)F)OC1(OC(C)=O)CC(C(F)(F)F)(C(F)(F)F)O2 (configuration not stated) | 7% (inactive) | 28% (inactive) | 67.1% (inactive) |
| CCC[CH2][Ge]([CH2]CCC)([CH2]CCC)[O]C(C)=O | -2% (inactive) | 6% (inactive) | 19.2% (inactive) |
| COc1ccc(NC(=O)CCC(NS(=O)(=O)c2ccc(C)cc2)C(=O)O)cc1 (configuration not stated) | -2% (inactive) | 2% (inactive) | 51.9% (inactive) |
| COc1ccc2nc3cc(Cl)ccc3c(NCCNCCCNC(=O)c3cc(-c4ccccc4)nc4ccccc34)c2c1 | -15% (inactive) | 97% (active) | 94.2% (active) |
| C/C(=N/Nc1ccc([N+](=O)[O-])cc1[N+](=O)[O-])C1=CCC(C(C)(C)C)CC1 (configuration not stated) | -3% (inactive) | -1% (inactive) | -11.6% (inactive) |
| O=C1CCCc2cc3c(nc21)C(=O)CCC3 | -6% (inactive) | 1% (inactive) | 0.6% (inactive) |
| Nc1ccc(Cc2ccc(N)cc2[N+](=O)[O-])c([N+](=O)[O-])c1 | -4% (inactive) | -3% (inactive) | 35.4% (inactive) |
| CN1c2ccccc2C(C)(C)C12C=Cc1cc(O)ccc1O2 (configuration not stated) | -4% (inactive) | 51% (inactive) | 52.4% (inactive) |
| CCc1c(Nc2ccccc2C)[nH]c(N)nc1=S | -4% (inactive) | 8% (inactive) | 77.2% (active) |
| CCOc1c(Br)cc(Br)cc1/C=N/NS(=O)(=O)c1ccc(C)cc1 | 45% (inactive) | 85% (active) | 72.2% (active) |
